± gives the standard deviation of the averaged measurements. Whole data set: some 25,000 sequences, median “ln(normalized median fluorescence intensity)” near 8.9, cut for the highest 2% near 10. This excerpt belongs to a sample that is enriched for the highest values.

The test has as its system PfAP2-LT AP2 domain (GST-tagged). Description: gcPBM binding intensity (ln(normalized median fluorescence intensity)); higher = stronger DNA binding. The procedure, abridged: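 The highest Masliner-normalised natural-log median intensity across replicate spots of either probe orientation is reported as binding intensity. GST-tagged P. falciparum DNA-binding domains expressed in E. coli were applied for 1 h to an Agilent 4 × 180k array of primer-extended double-stranded 36-bp intergenic genomic probes plus negative controls, and bound protein was detected with Alexa488 anti-GST antibody and scanned at 488 nm.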
For “AAAAGGAATTATAGGAAATAAATATATACAAATATA [TGCATGCA_negctrl_site528]”, the “gcPBM binding intensity (ln)” value came to 8.69 ± 0.58.

Turning to “GATATTATGTGTTTGGTATTTCGATCTTGTCAGGAC [CACACA_negctrl_site426]”, the “gcPBM binding intensity (ln)” value amounted to 8.93 ± 0.41.

In the case of “GTTACATACAGATACACACACATATATATATATATA [CACACA_site4652]”, the “gcPBM binding intensity (ln)” value worked out at 10.2 ± 0.4.

As for “ATAAAATGAACAAACACACACACATATATATATATA [CACACA_site2402]”, the “gcPBM binding intensity (ln)” value stood at 10.2 ± 0.13.

Regarding “AAAAAAAAAAGACACACACACACACGGACACATACA [CACACA_site7363]”, the “gcPBM binding intensity (ln)” value was found to be 10.3 ± 0.13.

With “AACTCACGAGGACACACACACATATATATATATATA [CACACA_site4711]”, the “gcPBM binding intensity (ln)” value was 10.38 ± 0.035.

For the sequence “TTATAATAAAATGAATATATATAATTTAAAATATTT [CACACA_negctrl_site1651]”, the “gcPBM binding intensity (ln)” value was determined as 8.27 ± 0.54.

Regarding “AAAATACAGAAACACACACACACACCCATATATATA [CACACA_site3559]”, the “gcPBM binding intensity (ln)” value is 10.31 ± 0.014.

On to “TATATAAATAGACACACACACATATAAATATAAATA [CACACA_site6503]”, for which the “gcPBM binding intensity (ln)” value turned out to be 9.69 ± 0.32.

As to “TACTTCATTCATTTTACACACATATAAACCCTTTTA [CACACA_site3229]”, the “gcPBM binding intensity (ln)” value stood at 9.15 ± 0.47.

With “AAATAATTCAAAAAAACACACAAATTACAAAATAAA [CACACA_site269]”, the “gcPBM binding intensity (ln)” value is 8.92 ± 0.55.

“AATATACAAAATATCACACATATAAAATAATATATA [CACACA_site6067]”: the “gcPBM binding intensity (ln)” value was 8.88 ± 0.45.

For “AATTTGATTATAAATTGTACATATATATATTAAAAG [XGTACX_site5461]”, the “gcPBM binding intensity (ln)” value was found to be 8.66 ± 0.35.

Turning to “TAATTATGCAGACACACACACACACGCAACTAAAAA [CACACA_site7253]”, the “gcPBM binding intensity (ln)” value amounted to 10 ± 0.3.

As to “CAACAAAAGAAACACACACACACAAACACAAAAAAA [CACACA_site3389]”, the “gcPBM binding intensity (ln)” value came to 9.91 ± 0.16.

As to “AAAAAAAAAAAAAACACACACACACCCATAAATATA [CACACA_site151]”, the “gcPBM binding intensity (ln)” value turned out to be 10.2 ± 0.15.

Regarding “ACTCTCTTATATTAAACACACATATATATATGTATA [CACACA_site2703]”, the “gcPBM binding intensity (ln)” value worked out at 8.99 ± 0.42.

Take “GGAAAAACCATTCGCACACACACATAATATATAATA [CACACA_site1424]”: the “gcPBM binding intensity (ln)” value came out at 9.71 ± 0.31.

For “TAATAAAATATGTACACACATACACCCATATATATA [CACACA_site1220]”, the “gcPBM binding intensity (ln)” value was found to be 9.21 ± 0.35.

Take “ATTATGTTTCTTTTTTTTTTTAAAGGATGTCTTTTT [CACACA_negctrl_site974]”: the “gcPBM binding intensity (ln)” value came out at 8.62 ± 0.56.

Turning to “AAAAAATAAATAAATAGTACTTTAAAAGAAAAAAAA [XGTACX_site5051]”, the “gcPBM binding intensity (ln)” value stood at 8.55 ± 0.51.

Take “TTTTTATCTTTGCTGTGTACATAAATAAAAATAACT [XGTACX_site7625]”: the “gcPBM binding intensity (ln)” value amounted to 8.47 ± 0.42.

With “AAAACACAAAAAAAATGTACACATATATATATATAT [XGTACX_site8509]”, the “gcPBM binding intensity (ln)” value was 9.84 ± 0.12.

On to “ATTTATGAAAGAAATAGTACACACATAAACATTTGT [XGTACX_site5862]”, for which the “gcPBM binding intensity (ln)” value worked out at 9.03 ± 0.36.

Turning to “TACAGATAAAAGTACACACACACACCGATATATATA [CACACA_site4675]”, the “gcPBM binding intensity (ln)” value stood at 10.12 ± 0.099.

Regarding “CAAACCCACCAACACACACACACAAAAATGATTAAA [CACACA_site2432]”, the “gcPBM binding intensity (ln)” value is 9.88 ± 0.3.

“ATGAAAAAAAATAAAAAATATATATATATATATATA [CACACA_negctrl_site236]”: the “gcPBM binding intensity (ln)” value amounted to 9.4 ± 0.4.

In the case of “ATATTTATATATATCATACACACTAATATGTATATT [CACACA_site3409]”, the “gcPBM binding intensity (ln)” value came to 8.95 ± 0.42.

Source of the values: the supplement of paper PMC11417369.
